Screens: PubChem BioAssay, several laboratories
MEKK2wt PB1 HTS – raises or lowers MEK5 binding to wildtype human MEKK2 PB1 domain. bead flow cytometry, Alexa488-MEK5 binding to MEKK2 WT; actives lie on both sides. hit rate 1.1% among 290,000. AID 1531. binding response (% of control), % at 10 µM; in the data active means binding response below about 67% or above about 130%
MEKK2 mut-MEK5 – signal of MEK5 binding to mutant human MEKK2 PB1 domain. bead flow cytometry, Alexa488-MEK5 binding to MEKK2 mutant. percent response, % at 10 µM. hit rate 0.35% among 290,000. AID 1530; in the data active means percent response above about 24%, passing the limit was not always enough
MEKK3 PB1 HTS – MEKK3-MEK5 PB1 interaction, increase or decrease; bead-based flow cytometry, Alexa488-MEK5 binding to MEKK3; actives lie on both sides; 0 = blocked by unlabeled MEK5, 100 = vehicle; binding response (% of control), % at 10 µM; hit rate 1.4% among 290,000;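 active means binding response more than 3 SD above or below the average of its plate-row segment, actives on both sides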;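 further: Alexa488 bead fluorescence after subtracting the streptavidin-only scavenger bead signal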
Target sequence (Q99759 whole entry, looked up): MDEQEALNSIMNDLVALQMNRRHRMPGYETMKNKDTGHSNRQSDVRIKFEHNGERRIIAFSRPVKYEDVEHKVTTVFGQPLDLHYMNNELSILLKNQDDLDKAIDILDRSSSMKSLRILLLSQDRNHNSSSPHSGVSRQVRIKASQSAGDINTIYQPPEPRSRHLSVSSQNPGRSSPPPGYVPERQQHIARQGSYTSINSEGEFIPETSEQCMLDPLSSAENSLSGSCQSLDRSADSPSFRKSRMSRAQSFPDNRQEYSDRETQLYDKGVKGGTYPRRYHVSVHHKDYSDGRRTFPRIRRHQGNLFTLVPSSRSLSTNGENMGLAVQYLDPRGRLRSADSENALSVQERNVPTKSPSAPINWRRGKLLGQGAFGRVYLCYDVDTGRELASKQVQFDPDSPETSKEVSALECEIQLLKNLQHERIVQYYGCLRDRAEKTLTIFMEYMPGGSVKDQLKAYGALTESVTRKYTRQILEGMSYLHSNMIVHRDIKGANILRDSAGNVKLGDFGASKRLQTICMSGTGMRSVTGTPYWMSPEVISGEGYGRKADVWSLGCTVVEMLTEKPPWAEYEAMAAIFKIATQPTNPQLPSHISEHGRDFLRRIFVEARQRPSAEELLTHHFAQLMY
SKN-1 inh – blocks SKN-1 activity in C. elegans. C. elegans VP596 Pgst-4::GFP/RFP ratio, acrylamide-induced, 24 h. inhibition, % at 21.8 µM. hit rate 0.49% among 360,000;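 active means interference check ratio from 0.5 to 1.5 plus GFP to RFP signal ratio inhibition reaching or exceeding a fixed threshold, cut at about 30% in these data, passing the limit was not always enough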
CendR NRP1 mod – alters CendR peptide binding to human NRP-1; AID 602438; FAM-RPARPAR peptide binding to NRP-1, fluorescence polarization; hit rate 0.85% among 360,000; inhibition, % at 25 µM; O14786;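 active means inhibition or corrected inhibition above about 18%, plus a signal ratio from 0.5 to 1.5, limit read from the data, passing the limit was not always enough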
MEKK2wt confirm – raises or lowers MEK5 binding to wildtype human MEKK2, retest. shares compounds with MEKK3 PB1 HTS. bead flow cytometry, Alexa488-MEK5 binding to MEKK2 WT; actives lie on both sides. binding response (% of control), % at 10 µM. hit rate 2.4% among 5,900. AID 1892; in the data active means binding response below about 16% or above about 210%; inactive means in between
MEKK2mut-MEK5 – signal of MEK5 binding to mutant human MEKK2, retest. shares compounds with MEKK3 PB1 HTS. bead flow cytometry, Alexa488-MEK5 binding to MEKK2 mutant. percent response, % at 10 µM. hit rate 2% among 5,900; in the data active means percent response mostly above about 71%, no sharp cut-off; inactive means mostly below about 38%;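 further: higher means compound restores mutant binding toward wildtype level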
MEKK3-MEK5 inh – MEKK3-MEK5 PB1 inhibition, single concentration confirmation. binding response (% of control), % at 10 µM. shares compounds with MEKK3 PB1 HTS. bead flow cytometry, Alexa488-MEK5 binding to MEKK3; active compounds read low. hit rate 1.8% among 5,900;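 active means binding response below 72% of control, or above a set upper limit, though filed actives all read lower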;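 further: 100% = DMSO only wells and 0% = binding blocked by excess unlabeled MEK5; lower values mean stronger disruption of MEK5 binding to MEKK3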
Numbers without * were called inactive; x = no result shown; [ ] = dose if it differs, or a comment. Compounds with a hit are over-represented: about 3.2% of the library has one in this group of screens.

SMILES	MEKK2wt PB1 HTS	MEKK2 mut-MEK5	MEKK3 PB1 HTS	SKN-1 inh	CendR NRP1 mod	MEKK2wt confirm	MEKK2mut-MEK5	MEKK3-MEK5 inh
COc1ccc(N2CCN(C(=O)NC3CCCCC3)CC2)cc1	99.0	-2.0	77.0*[inhibitor]	-13.8	1.9	104.0	1.0	102.0
CC1=C(C(=O)Nc2ccccc2)C(c2ccc(Cl)cc2)n2c(s/c(=C/c3cccc(OCC(=O)O)c3)c2=O)=N1 (stereo not drawn)	40.0*[inhibitor]	-28.0	89.0	9.6	-43.6	99.0	-6.0	99.0
O=[N+]([O-])c1ccccc1CN1CCN(Cc2ccccn2)CC1	1.0*[inhibitor]	-84.0	2.0*[inhibitor]	1.1	3.2	97.0	-3.0	96.0
O=C(Nc1ccc(S(=O)(=O)N2CCCC2)cc1)c1ccc(CN2CCOCC2)cc1	x	x	x	-28.0	13.7	x	x	x
N/C(=N\OS(=O)(=O)c1ccccc1)c1cccnc1	106.0	0.0	130.0*	4.9	7.5	109.0	7.0	108.0
O=C(CNc1cc(S(=O)(=O)N2CCCC2)ccc1OCC(F)(F)F)Nc1cc(Cl)cc(Cl)c1	108.0	3.0	104.0	x	x	x	x	x
Cc1ccc(N2CC(C(=O)NCCC3=CCCCC3)CC2=O)cc1 (stereo not drawn)	x	x	x	-9.2	-2.8	x	x	x
COc1ccc(CSc2ccc(S(=O)(=O)N3CCCC3)cn2)cc1F	x	x	x	-5.2	9.3	x	x	x
COc1ccc(-c2ccc(N(C)C)cc2)cc1[C@H]1[C@H]2C=CC[C@@H](C)[C@@H]2C(=O)N1Cc1ccccc1	102.0	3.0	103.0	4.9	23.0	x	x	x
COc1ccc(/C=C/c2ccc3ccccc3[n+]2C)cc1OC	95.0	2.0	92.0	-1.8	-9.7	x	x	x
COc1ccc(C(CNC(=O)c2ccc(OC)c(S(=O)(=O)N3CCCC3)c2)N2CCCC2)cc1 (stereo not drawn)	x	x	x	6.9	-9.7	x	x	x
CCc1cccc2c(C(=O)COC(=O)c3cccc(S(=O)(=O)N(C)C4CCCCC4)c3)c[nH]c12	100.0	2.0	132.0*	-2.4	-2.8	116.0	6.0	96.0
CC(=O)Nc1nnc(SCC(=O)N2CCN(Cc3ccccc3)CC2)s1	105.0	3.0	75.0*[inhibitor]	33.2	7.6	103.0	-1.0	103.0
Cc1ccc(S(=O)(=O)N2CCCC2CNC(=O)C(=O)NCc2ccc3c(c2)OCO3)cc1 (stereo not drawn)	x	x	x	-6.4	-7.8	x	x	x
CC(C)c1ccc(CC(=O)N2CCC2(C)C(=O)NS(=O)(=O)c2cccc(C#N)c2)cc1 (stereo not drawn)	x	x	x	10.4	3.9	x	x	x
COc1ccc(/C=C(/NC(=O)c2ccco2)C(=O)N2CCCC2=O)cc1	59.0*[inhibitor]	-26.0	64.0*[inhibitor]	6.2	2.5	97.0	-12.0	94.0
CCOc1ccccc1C(=O)Nc1ccc(S(=O)(=O)N2CCOCC2)cc1	107.0	11.0	108.0	8.6	1.4	x	x	x
CCN1CCN(c2cc(C)c3cc(NC(=O)Cc4ccc(OC)c(OC)c4)ccc3n2)CC1	123.0	26.0*	111.0	4.2	-9.6	118.0	29.0	104.0
COCCN(Cc1ccc(OC)cc1)c1c(C)nc2ccc(C(=O)Nc3ccc(NC(C)=O)cc3)cn12	x	x	x	0.4	-1.8	x	x	x
Cc1sc2ncnc(SCC#N)c2c1C	93.0	-7.0	90.0	12.3	-18.6	x	x	x
O=C(NCc1nc(-c2ccc(C(F)(F)F)cc2)no1)Nc1ccc(F)cc1F	117.0	29.0	131.0*	-18.6	1.2	95.0	-9.0	99.0
CCN1CCN(CCNC(=O)c2ccc(/C=C3/Sc4ccccc4N(Cc4cccc(Cl)c4)C3=O)cc2)CC1	280.0*	120.0*	111.0	-3.1	-7.1	234.0*	100.0*	116.0
CCC1=C(c2ccc(C)cc2)S(=O)(=O)N=C1N1CCC(C(=O)NCCCN2CCCCC2C)CC1 (stereo not drawn)	122.0	8.0	100.0	10.5	-9.4	x	x	x
Cc1c(Br)cccc1NC(=O)C1(C)CCN1CCc1ccccc1 (stereo not drawn)	x	x	x	-2.8	5.1	x	x	x
COc1ccc2nc(NC(=O)CN(C)S(=O)(=O)c3cccs3)sc2c1	-7.0*[inhibitor]	-22.0	1.0*[inhibitor]	-3.6	17.5	103.0	11.0	103.0
SMILES	MEKK2wt PB1 HTS	MEKK2 mut-MEK5	MEKK3 PB1 HTS	SKN-1 inh	CendR NRP1 mod	MEKK2wt confirm	MEKK2mut-MEK5	MEKK3-MEK5 inh
C=Cn1cc[n+](CC(=O)C(C)(C)C)c1	107.0	2.0	137.0*	0.3	4.5	106.0	10.0	106.0
OCc1cn(-c2ccccc2)nc1-c1ccc(-c2nn(-c3ccccc3)cc2CO)cc1	94.0	-8.0	92.0	1.9	-1.6	x	x	x
S=c1[nH]nc(-c2cc(-c3ccccc3)n[nH]2)n1/N=C/c1ccccc1	100.0	7.0	107.0	4.6	-2.7	x	x	x
C[C@@H]1CN([C@H](C)CO)C(=O)CCCn2nncc2CO[C@@H]1CN(C)C(=O)Nc1ccc2c(c1)OCO2	x	x	x	-22.3	-0.4	x	x	x
CCc1nnc(NC(=O)Cc2c[nH]c3ccccc23)s1	121.0	7.0	138.0*	6.2	-2.7	103.0	5.0	107.0
C#CCOCCOCCOCCNc1nc(N2CCN(C(=O)[C@H](CCC(=O)O)n3cc(C(N)Cc4ccc(O)cc4)nn3)CC2)nc(N2CCN(C(=O)[C@H](Cc3cc4ccccc4[nH]3)n3cc(C(N)[C@H](C)CC)nn3)CC2)n1 (stereo partly drawn)	153.0*	38.0	112.0	4.3	8.5	134.0	20.0	102.0
Cc1ccccc1NC(=O)CSCCN1C(=O)c2ccccc2C1=O	97.0	-1.0	74.0*[inhibitor]	10.6	-19.7	98.0	0.0	99.0
COc1ccc(S(=O)(=O)N(CC(=O)NCC2CCCO2)c2ccc(Cl)cc2)cc1 (stereo not drawn)	97.0	3.0	98.0	8.6	2.3	x	x	x
Cn1nc(-c2ccc(C(=O)Nc3cccc(Cl)c3)cc2)c2ccccc2c1=O	1.0*[inhibitor]	-26.0	34.0*[inhibitor]	-11.6	-10.2	87.0	-1.0	92.0
O=C(NC1(C(F)(F)F)NC(=O)N(c2ccc(F)cc2)C1=O)c1cccs1 (stereo not drawn)	111.0	0.0	158.0*	3.9	10.2	106.0	-2.0	102.0
Cc1onc(-c2ccccc2Cl)c1C(=O)NCc1ccc2c(c1)cc(C)n2C	43.0*[inhibitor]	-8.0	59.0*[inhibitor]	54.9	15.7	93.0	-3.0	99.0
COc1c(/C=N/NC(=O)c2ccccc2O)c(CCN(C)C(C)=O)cc2c1OCO2	100.0	-1.0	134.0*	11.8	2.9	105.0	7.0	98.0
COc1ccc(-c2nc3c4ccccc4ccn3c2Cc2ccccc2)cc1OC	x	x	x	4.3	-2.1	x	x	x
Brc1cc2c(cc1C1Nc3ccccc3C3C=CCC31)OCO2 (stereo not drawn)	98.0	-2.0	67.0*[inhibitor]	7.5	-9.1	98.0	-2.0	103.0
Cc1ccc(C(=O)NCC(c2ccc(F)cc2)N2CCOCC2)s1 (stereo not drawn)	x	x	x	-17.4	-5.1	x	x	x
CCOc1ccc2ncc(C(=O)c3ccc(OC)cc3)c(N3CCN(CC)CC3)c2c1	499.0*	1.0	100.0	0.0	-5.2	114.0	13.0	105.0
